Results filed as inconclusive are left out. Activity calls are given as the source filed them. The call rests on the fitted dose curve; in most records, active means well fitted activation curve with a large enough effect in the signal ratio in the repeat runs (not every such curve was filed as active); inconclusive means weak or mixed curves; inactive means flat fitted curve, though single readings scatter; the % refers to the signal ratio.
Experiment: qHTS assay to identify small molecule agonists of H2AX (AID 1224845)
Conditions: CHO-K1 phospho-H2AX Ser139 HTRF, 3 h; series mostly up to 154 µM; activation (H2AX phosphorylation): at the top concentration
Summary of the method: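 Wild-type CHO-K1 cells plated overnight, then exposed 3 hr at 37C to compounds at 15 concentrations (0.76% DMSO). Lysed, then HTRF anti-pH2AX(S139)-cryptate/anti-H2AX-d2 detection after 24 hr at room temperature; emissions 665 and 620 nm.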
On the % scale 0 is the no-effect control and ±100 the full control effect.

Structure (SMILES) | activation (H2AX phosphorylation)
CC(C)c1ccc(C(=O)N=C(N)N)cc1S(C)(=O)=O | -1.42% [at 70.9 µM] (inactive)
COc1cc(NC(C)CCCN)c2ncccc2c1 (stereo not drawn) | -1.66% [at 70.9 µM] (inactive)
CC(C(=O)O)c1ccc(C(=O)c2cccs2)cc1 (stereo not drawn) | 0.678% [at 70.9 µM] (inactive)
CCCCCc1ccco1 | -2.11% [at 70.9 µM] (inactive)
O=C(O)CCCc1c[nH]c2ccccc12 | 1.05% (inactive)
CC(C)(C)NCC(O)COc1cccc2c1C[C@H](O)[C@H](O)C2 (stereo partly drawn) | -0.701% [at 70.9 µM] (inactive)
Cc1cc(CCCOc2c(C)cc(-c3noc(C(F)(F)F)n3)cc2C)on1 | -1.94% [at 70.9 µM] (inactive)
CC(C)(C(=O)c1cccnc1)c1cccnc1 | 1.3% [at 70.9 µM] (inactive)
Cc1c[nH]c2ccccc12 | 0.0829% [at 70.9 µM] (inactive)
CC(=O)C(C)=O | -0.527% (inactive)
CCN(CC)CCNC(=O)c1cc(Cl)c(N)cc1OC | 1.03% [at 70.9 µM] (inactive)
Oc1ccc2c(c1)Cc1ccccc1-2 | -1.71% (inactive)
O=C1OC[C@H](Cc2cccc(O)c2)[C@H]1Cc1cccc(O)c1 | -1.13% [at 70.9 µM] (inactive)
CC(C)OC(=O)c1ccccc1C(=O)OC(C)C | 2.49% (inactive)
CCC(=O)OCc1ccc(OC)cc1 | -0.73% (inactive)
C/C(C=O)=C\c1ccccc1 | 0.802% (inactive)
CNc1c2c(nn1C)CCCC2 | -0.124% [at 70.9 µM] (inactive)
CNS(=O)(=O)c1cc(C(=O)N2CCC(CCN3C4CCC3CC(n3c(C)nc5ccccc53)C4)(c3cccc(F)c3)CC2)c(Cl)cc1F (stereo not drawn) | -2.87% (inactive)
O=C(O)c1cccc(Oc2ccccc2)c1 | 0.732% (inactive)

Structure (SMILES) | activation (H2AX phosphorylation)
CCO[Si](C)(CCCOCC1CO1)OCC (stereo not drawn) | -1.35% (inactive)
CC[C@@H](CO)NCCN[C@@H](CC)CO | 0.632% [at 70.9 µM] (inactive)
COc1ccc(-c2cc(=S)ss2)cc1 | -3.45% [at 70.9 µM] (inactive)
CSCC[C@H](NC(=O)[C@H](Cc1c[nH]c2ccccc12)NC(=O)CCNC(=O)OC(C)(C)C)C(=O)N[C@@H](CC(=O)O)C(=O)N[C@@H](Cc1ccccc1)C(N)=O | -3.62% [at 70.9 µM] (inactive)
CC(C)(C)C1(CCc2ccc(Cl)cc2)CO1 (stereo not drawn) | 3.18% (inactive)
CCCCCCC(CO)CCCC (stereo not drawn) | -0.327% (inactive)
O=C(O)c1cc(Cl)cc(Cl)c1O | 0.799% (inactive)
Nc1c(Cl)cc(Cl)cc1[N+](=O)[O-] | -2.06% (inactive)
Nc1nc2ccc(OC(F)(F)F)cc2s1 | -1.77% [at 70.9 µM] (inactive)
BrC(Br)C(Br)Br | -0.296% (inactive)
CC(=O)N[C@@H](Cc1ccc(O)cc1)C(=O)O | -1.27% [at 70.9 µM] (inactive)
CC(CN(CCN(CC(C)OCCO)CC(C)OCCO)CC(C)OCCO)OCCO (stereo not drawn) | 0.904% (inactive)
CC12CC3CC(C)(C1)CC(N)(C3)C2 | 1.72% [at 70.9 µM] (inactive)
CCC(Cl)CC(Cl)C(Cl)C(Cl)C(Cl)C(C)Cl (stereo not drawn) | -1.57% [at 31.6 µM] (inactive)
Cc1ccc(N(CCO)CCO)cc1 | 0.343% (inactive)
CC(=O)OCC1=C(C(=O)O)N2C(=O)[C@@H](NC(=O)CSc3ccncc3)[C@H]2SC1 | -2.01% [at 70.9 µM] (inactive)
Cc1cccc(C)c1NC(=O)c1cc(S(N)(=O)=O)c(Cl)cc1O | 0.19% [at 70.9 µM] (inactive)
CCN(CC)CCOC(=O)C(c1ccccc1)c1ccccc1 | 0.848% [at 70.9 µM] (inactive)
CN1C(CSCC(F)(F)F)Nc2cc(Cl)c(S(N)(=O)=O)cc2S1(=O)=O (stereo not drawn) | -3.1% [at 70.9 µM] (inactive)
